Reference: PubChem BioAssay (NCI)
About 83,000 compounds went through this panel and 20% of them were active in at least one assay; those are over-represented in the sample as a whole.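 Percent growth is the endpoint: 0 to 100 indicates growth inhibition (40 means 60% inhibition), 0 means no net growth, and negative values indicate cell death.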 Unmarked numbers belong to inactive results. Active and inactive are the calls of the source. How the source made its calls: active means growth percent below 10; inactive means the rest.

System: SK-MEL-5 melanoma
Experiment: NCI-60 one-dose screen, 48 h (100 = growth as untreated, 0 = no growth, -100 = all killed)
Settings: 10 µM

SMILES | growth
COc1cc2c(cc1NC(=O)C(F)(F)F)-c1ccc(NC(=O)C(F)(F)F)cc1C2 | 90.8%
Cc1ccc(S(=O)(=O)N/N=C2\CCCc3ccccc32)cc1 | 103%
O=C(c1ccccc1)N(C(=O)c1ccccc1)N1CCCC1 | 98.4%
CCOC(=O)C1C(C(=O)OCC)C2C(=O)C3C(C(=O)OCC)C(C(=O)OCC)C3C(=O)C12 (stereo unspecified) | 100%
COc1ccc(-c2nn(-c3cccc(Cl)c3)cc2-c2cc(-c3ccccc3)[nH]c(=O)c2C#N)cc1 | 39.9%
CN(C)c1ncnc2c1nnn2C1OC(CO)C(O)C1O (stereo unspecified) | -12.6% (active)
COc1ccccc1-n1c(-c2sc(NC(C)=O)nc2C)n[nH]c1=S | 105%
CC(C)(C)OC(=O)CC(S(=O)(=O)c1ccccc1)S(=O)(=O)c1ccccc1 | 94.2%
O=C1/C(=C/c2cccc(F)c2)Cc2ccccc21 | 99.4%
COc1ccc(/C(=N\N)C(=O)c2ccccc2)cc1 (tested in a mixture with another compound) | 97.3%
O=C(Nc1cc([N+](=O)[O-])c2[nH]c(=O)c3ccccc3c2c1)C(F)(F)F | 91%
N#CC1=CC2CN(Cc3ccccc3)C1C1C(=O)N(c3ccccc3)C(=O)C21 (stereo unspecified) | 93.3%
CCN(CCCNc1cc2c(c(N)c1S(=O)(=O)O)C(=O)c1ccccc1C2=O)c1ccccc1 | 95.2%
O=C1NC(=O)c2c(CCCSc3nc4ccccc4c(=O)n3CCc3ccccc3)cccc21 | 95.8%
COc1ccc(-c2nn(-c3cccc(Cl)c3)cc2-c2c(C#N)c(N)n(N)c(=O)c2C#N)cc1 | 81.9%
CCOC(=O)C1=CSC2=NC3=C(CCC/C3=C\c3cc(OC)c(OC)c(OC)c3)C(c3cc(OC)c(OC)c(OC)c3)N12 (stereo unspecified) | 60.3%
CCOC(=O)C1=CSC2=NC3=C(CCC/C3=C\c3ccc(Cl)cc3)C(c3ccc(Cl)cc3)N12 (stereo unspecified) | 84.7%
O=C1CCn2c1c(O)c1ccccc1c2=O | 103%
Cc1ccc(-c2c3c(N)nc(-c4cccnc4)nc3nc3c2c(C)nn3-c2ccccc2)cc1 | 76.1%
COc1ccc(-c2nn(-c3cccc(Cl)c3)cc2-c2c(C#N)c(=O)n3[nH]c(-c4ccccc4)nc3c2C#N)cc1 | 96.4%
CCOC(=O)/C(=C(\C)N)C1CC(=O)NC1=O (stereo unspecified) | 97.9%

System: UACC-62 melanoma
Experiment: as above
Settings: 10 µM

SMILES | growth
NC1=CC(=O)C(=O)c2cccnc21 | 88.3%
Cc1cn(-c2cc(F)cc(NC(=O)c3ccc(C)c(Nc4nccc(-c5cccnc5)n4)c3)c2)cn1 | 40.9%
C/C(=C/CCC(C)[C@@H]1CC[C@]2(C)C3=C(CC[C@@]12C)[C@@]1(C)CCC(=O)C(C)(C)[C@@H]1CC3)C(=O)O (stereo partly specified) | -92.4% (active)
CCOC(=O)CN(c1sc(C)c(C)c1C(=O)OCC)S(=O)(=O)c1ccc(C)cc1 | 68.2%
Cc1c2c[n+](C(C)C)ccc2c(C)c2c1[nH]c1ccccc12 | 10.5%
CC(C)C1=C(O)C2=C(C(=O)C1=O)[C@@]1(C)CCCC(C)(C)[C@@H]1CC2 | 80%
CN(C)CCC1(c2ccccc2)CCN(C)C1=O (stereo unspecified) | 105%
COc1ccc(/C(C#N)=C/c2ccccc2OC)cc1 | 41.6%
COc1cc2c(cc1NC(=O)C(Cl)Cl)-c1ccc(NC(=O)C(Cl)Cl)cc1C2 | -22.2% (active)
Cn1c2ccccc2c2c3[nH][nH]c(=O)c3c3c4ccccc4[nH]c3c21 | -5.51% (active)
COc1ccc(-c2nn(-c3cccc(Cl)c3)cc2-c2cc(-c3ccccc3)nc(N)n2)cc1 | 74.3%
COc1ccc(C(=O)c2ccccc2CN2C(=O)c3ccccc3C2=O)cc1 | 97.2%
COc1ccc(-c2nn(-c3cccc(Cl)c3)cc2-c2nc(N)[nH]c(=O)c2C#N)cc1 | 58.8%
O=C1/C=C/[C@@H](O)[C@@H]2C[C@@H](O)C[C@H]2/C=C/CCC[C@H](C(F)(F)F)O1 | -3.9% (active)
O=c1cn[nH]c2ccc(Br)cc12 | 112%
Cc1c2cnccc2c(C)c2c1oc1ccccc12 | 53.9%
COC(=O)C1OC1c1cc([N+](=O)[O-])ccc1OC (stereo unspecified) | 106%
CCc1ccc(C2=NN(c3ccc(S(C)(=O)=O)cc3)C(=O)CC2)cc1 | 38%
COc1cc2c(cc1NC(=O)C(F)(F)F)-c1ccc(NC(=O)C(F)(F)F)cc1C2 | 92%
Cc1ccc(S(=O)(=O)N/N=C2\CCCc3ccccc32)cc1 | 92.9%

SMILES | growth
O=C(c1ccccc1)N(C(=O)c1ccccc1)N1CCCC1 | 85.8%
CCOC(=O)C1C(C(=O)OCC)C2C(=O)C3C(C(=O)OCC)C(C(=O)OCC)C3C(=O)C12 (stereo unspecified) | 101%
COc1ccc(-c2nn(-c3cccc(Cl)c3)cc2-c2cc(-c3ccccc3)[nH]c(=O)c2C#N)cc1 | 35%
CN(C)c1ncnc2c1nnn2C1OC(CO)C(O)C1O (stereo unspecified) | -32.9% (active)
COc1ccccc1-n1c(-c2sc(NC(C)=O)nc2C)n[nH]c1=S | 98.5%
CC(C)(C)OC(=O)CC(S(=O)(=O)c1ccccc1)S(=O)(=O)c1ccccc1 | 103%
O=C1/C(=C/c2cccc(F)c2)Cc2ccccc21 | 99.2%
COc1ccc(/C(=N\N)C(=O)c2ccccc2)cc1 (tested in a mixture with another compound) | 92.8%
O=C(Nc1cc([N+](=O)[O-])c2[nH]c(=O)c3ccccc3c2c1)C(F)(F)F | 81.7%
N#CC1=CC2CN(Cc3ccccc3)C1C1C(=O)N(c3ccccc3)C(=O)C21 (stereo unspecified) | 90.7%
CCN(CCCNc1cc2c(c(N)c1S(=O)(=O)O)C(=O)c1ccccc1C2=O)c1ccccc1 | 92.1%
O=C1NC(=O)c2c(CCCSc3nc4ccccc4c(=O)n3CCc3ccccc3)cccc21 | 90%
COc1ccc(-c2nn(-c3cccc(Cl)c3)cc2-c2c(C#N)c(N)n(N)c(=O)c2C#N)cc1 | 75.8%
Nc1nc(-c2cccnc2)nc2c1sc(=S)n2-c1ccccc1 | 101%
CCOC(=O)C1=CSC2=NC3=C(CCC/C3=C\c3cc(OC)c(OC)c(OC)c3)C(c3cc(OC)c(OC)c(OC)c3)N12 (stereo unspecified) | 74.4%
CCOC(=O)C1=CSC2=NC3=C(CCC/C3=C\c3ccc(Cl)cc3)C(c3ccc(Cl)cc3)N12 (stereo unspecified) | 82%
O=C1CCn2c1c(O)c1ccccc1c2=O | 113%
Cc1ccc(-c2c3c(N)nc(-c4cccnc4)nc3nc3c2c(C)nn3-c2ccccc2)cc1 | 82.2%
COc1ccc(-c2nn(-c3cccc(Cl)c3)cc2-c2c(C#N)c(=O)n3[nH]c(-c4ccccc4)nc3c2C#N)cc1 | 99.3%
CCOC(=O)/C(=C(\C)N)C1CC(=O)NC1=O (stereo unspecified) | 103%
